Assay [1] can be described thus: yeast TOR pathway RPL19A-GFP modulators, primary screen, cell-based, S. cerevisiae, multiplex flow cytometry (AID 1862; in the data active = percent of DMSO control GFP below about 86%;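 note: lower values mimic rapamycin by blocking the RPL19A rise seen in DMSO cells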). As to conditions: S. cerevisiae RPL19A-GFP strain, flow cytometry fluorescence, 3 h; at 10 µM; stronger effect = lower value.
Assay [2] can be described thus: modulators of MEP2-GFP levels in yeast, primary screen, S. cerevisiae, multiplex flow cytometry (AID 1867;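 active = GFP response, as percent of the DMSO control, above the screen-wide mean plus 3 SD, about 139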;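 note: median GFP channel fluorescence of barcode-gated MEP2-GFP cells measured by flow cytometry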). As to conditions: S. cerevisiae MEP2-GFP strain, 3 h, at 10 µM, stronger effect = higher value, 100% means same as DMSO wells.
A short description of assay [3]: modulators of CIT2-GFP expression in yeast, primary screen, S. cerevisiae, GFP fusion, multiplex flow cytometry (AID 1870;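 active = percent response above a set limit, the screen-wide mean plus 3 SD, cut at about 130% in these data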;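 note: barcoded CIT2-GFP strain pooled with four other GFP strains with rapamycin as positive control; median GFP fluorescence per well over plate mean of DMSO wells so 100% = DMSO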). To be noted: 3 h, at 10 µM, stronger effect = higher value. On the technique in general: A flow cytometer gives signals particle by particle.
Assay [4] is described as follows: modulators of LAP4-GFP expression in yeast, primary screen, S. cerevisiae, multiplex flow cytometry (AID 1873;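 active = GFP signal, as percent of the solvent control, above the screen mean plus 3 SD, about 149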). As to conditions: 3 h, at 10 µM, stronger effect = higher value.
Assay [5] in a line: modulators of AGP1-GFP expression in yeast TOR pathway, primary screen, cell-based, multiplex flow cytometry, S. cerevisiae (AID 1887;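 active = GFP signal above the screen-wide mean plus 3 SD, that is over about 124.5% of the solvent control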;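 note: AGP1-GFP fusion strain of S. cerevisiae within a five-strain barcoded multiplex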). As to conditions: 3 h, at 10 µM, stronger effect = higher value.
Assay [6] in a line: inhibitors of CD8+ T cell-vesicle binding, pilot screen, LFA-1/ICAM-1 modulator project, MLPCN validation set, flow cytometry (AID 2523;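 active = response below a set limit, under 55% cells CD8-positive and vesicle-bound, and CD8 cells' 90th-percentile brightness under 279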;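 for vesicle binding response: mean PE anti-B7-1 fluorescence of CD8+ cells relative to row control; 100% = QL9-loaded vesicles with DMSO vehicle in the same plate row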). To be noted: 2C mouse CD8+ T cells, at 7 µM, stronger effect = lower value; double positive events: measured here: CD8+/vesicle+ event percentage.
Assay [7] deals with Integrin beta-1 (Homo sapiens) + Integrin alpha-4 (Homo sapiens) (UniProt P13612+P05556). The assay can be described thus: inhibition of HUTS-21 binding to VLA-4, pilot screen, VLA-4 allosteric modulator project, U937 cells, HUTS-21 mAb, flow cytometry, validation set (AID 2674;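 active = inhibition above 50%, about 3 SD of the validation set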;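 note: antibody binding induced by the VLA-4 ligand LDV present at three times its Kd; 0% = LDV ligand with antibody and no compound and 100% = antibody without LDV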). To be noted: HUTS-21 LIBS mAb binding, at 6.7 µM, stronger effect = higher value, binding induced by LDV ligand.
Chain of Integrin beta-1 (Homo sapiens) + Integrin alpha-4 (Homo sapiens) (P05556 whole entry, looked up): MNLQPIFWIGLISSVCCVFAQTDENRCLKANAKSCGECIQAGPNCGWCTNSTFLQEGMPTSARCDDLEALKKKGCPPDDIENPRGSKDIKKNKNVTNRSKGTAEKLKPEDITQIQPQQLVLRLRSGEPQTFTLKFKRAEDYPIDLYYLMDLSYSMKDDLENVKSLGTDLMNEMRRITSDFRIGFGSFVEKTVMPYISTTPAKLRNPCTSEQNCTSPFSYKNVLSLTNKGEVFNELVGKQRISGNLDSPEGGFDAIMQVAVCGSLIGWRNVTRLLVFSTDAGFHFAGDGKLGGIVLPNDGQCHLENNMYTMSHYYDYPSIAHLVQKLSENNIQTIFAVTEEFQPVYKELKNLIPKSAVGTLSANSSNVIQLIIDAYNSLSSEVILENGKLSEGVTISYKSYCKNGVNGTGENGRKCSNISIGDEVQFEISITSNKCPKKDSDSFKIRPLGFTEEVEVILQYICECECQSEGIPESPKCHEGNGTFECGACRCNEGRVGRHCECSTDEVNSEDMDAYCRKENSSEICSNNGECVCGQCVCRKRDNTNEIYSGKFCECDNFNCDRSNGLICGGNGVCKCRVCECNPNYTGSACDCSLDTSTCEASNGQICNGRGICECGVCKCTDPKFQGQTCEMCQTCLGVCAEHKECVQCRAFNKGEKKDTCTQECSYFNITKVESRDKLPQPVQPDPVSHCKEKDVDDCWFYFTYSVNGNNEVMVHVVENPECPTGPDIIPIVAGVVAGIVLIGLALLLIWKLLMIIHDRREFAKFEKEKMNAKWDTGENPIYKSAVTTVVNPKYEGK
Chain of Integrin beta-1 (Homo sapiens) + Integrin alpha-4 (Homo sapiens) (P13612 whole entry, looked up): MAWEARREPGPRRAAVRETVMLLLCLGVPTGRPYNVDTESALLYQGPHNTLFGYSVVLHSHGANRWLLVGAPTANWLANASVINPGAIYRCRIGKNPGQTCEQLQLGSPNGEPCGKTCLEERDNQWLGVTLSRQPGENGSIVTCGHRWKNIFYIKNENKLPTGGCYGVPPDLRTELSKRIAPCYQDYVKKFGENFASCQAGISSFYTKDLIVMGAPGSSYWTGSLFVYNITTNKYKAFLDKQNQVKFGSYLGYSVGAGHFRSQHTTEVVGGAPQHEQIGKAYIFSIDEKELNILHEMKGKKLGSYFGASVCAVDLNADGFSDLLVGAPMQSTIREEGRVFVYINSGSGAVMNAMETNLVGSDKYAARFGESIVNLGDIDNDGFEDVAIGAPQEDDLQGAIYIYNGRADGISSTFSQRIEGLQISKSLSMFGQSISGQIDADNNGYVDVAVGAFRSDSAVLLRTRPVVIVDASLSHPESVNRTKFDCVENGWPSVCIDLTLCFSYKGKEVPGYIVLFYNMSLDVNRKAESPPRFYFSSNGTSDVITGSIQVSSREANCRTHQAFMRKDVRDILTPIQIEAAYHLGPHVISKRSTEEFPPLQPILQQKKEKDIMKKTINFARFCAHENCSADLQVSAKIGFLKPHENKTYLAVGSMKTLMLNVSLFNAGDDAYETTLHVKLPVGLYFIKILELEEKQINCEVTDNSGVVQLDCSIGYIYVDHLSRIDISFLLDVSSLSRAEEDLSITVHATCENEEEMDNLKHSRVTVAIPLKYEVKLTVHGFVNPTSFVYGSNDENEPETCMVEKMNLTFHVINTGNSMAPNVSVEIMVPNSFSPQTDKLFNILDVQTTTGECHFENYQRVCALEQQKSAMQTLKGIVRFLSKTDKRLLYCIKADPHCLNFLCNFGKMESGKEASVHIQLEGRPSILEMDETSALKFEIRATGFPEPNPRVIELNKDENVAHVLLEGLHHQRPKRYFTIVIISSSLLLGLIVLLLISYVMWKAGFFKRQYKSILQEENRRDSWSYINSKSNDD

Assay [8] can be described thus: superoxide lowering in aged yeast cells, pilot screen, validation compound set (AID 2706;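 active = superoxide response below 65% of plate, a cut near 3 SD across the whole screen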;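 note: yeast exposed to compound for one week at 30 degrees C before staining; 100% = mean of all compound wells on the same plate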). As to conditions: S. cerevisiae aging, superoxide DHE fluorescence; at 10 µM; stronger effect = lower value.
For assay [9], the target named is Beta-adrenergic receptor kinase 1 (Homo sapiens) (UniProt P25098). The assay can be described thus: GRK2 binders displacing RNA aptamer, biochemical, validation, human GRK2, bead flow cytometry (AID 488806;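 active = aptamer binding inhibition above 30%, about 3 SD of noise from non-fluorescent compounds; inactive = inhibition at or below 30%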). To be noted: bead-bound GRK2, FAM-aptamer displacement, at 10 µM, stronger effect = higher value.
Chain of Beta-adrenergic receptor kinase 1 (Homo sapiens) (P25098 whole entry, looked up): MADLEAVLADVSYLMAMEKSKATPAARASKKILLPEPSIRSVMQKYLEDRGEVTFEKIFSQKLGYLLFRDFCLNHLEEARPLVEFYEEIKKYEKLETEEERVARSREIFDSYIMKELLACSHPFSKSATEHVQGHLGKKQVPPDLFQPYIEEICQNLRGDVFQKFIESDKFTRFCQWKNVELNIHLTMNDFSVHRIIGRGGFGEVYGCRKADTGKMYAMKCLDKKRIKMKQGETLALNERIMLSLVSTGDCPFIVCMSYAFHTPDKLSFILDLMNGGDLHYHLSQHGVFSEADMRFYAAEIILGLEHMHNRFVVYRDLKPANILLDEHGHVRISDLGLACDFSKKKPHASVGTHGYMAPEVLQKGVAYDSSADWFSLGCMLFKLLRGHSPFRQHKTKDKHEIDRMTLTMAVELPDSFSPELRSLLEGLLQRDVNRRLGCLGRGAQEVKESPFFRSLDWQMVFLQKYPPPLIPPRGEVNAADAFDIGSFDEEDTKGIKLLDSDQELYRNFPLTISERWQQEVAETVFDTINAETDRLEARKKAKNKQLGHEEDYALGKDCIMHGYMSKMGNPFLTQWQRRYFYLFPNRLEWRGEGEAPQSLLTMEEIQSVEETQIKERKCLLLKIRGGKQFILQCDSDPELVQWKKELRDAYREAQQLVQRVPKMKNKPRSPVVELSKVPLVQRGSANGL
Assay [10] has as its target Beta-2 adrenergic receptor (Homo sapiens) (UniProt P07550). The assay can be described thus: beta2AR agonists driving receptor internalization, pilot screen, cell-based, FAP fluorogen, flow cytometry, validation set (AID 504459;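 active = percent response above 42, roughly 3 SD of non-fluorescent test compounds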;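 note: agonist-driven loss of surface beta2AR via internalization measured by FAP dye flow cytometry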). As to conditions: Am2.2-beta2AR cells, FAP surface receptor flow cytometry; at 10 µM; stronger effect = higher value.
In assay [11] the target is AP-2 complex subunit beta (Homo sapiens) (UniProt P63010). The assay can be described thus: inhibitors of arrestin peptide binding to AP2, pilot screen, biochemical, validation set, GST-AP2 beads, flow cytometry (AID 504541;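 active = inhibition above 54%, about 3 SD of non-fluorescent compounds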;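 note: AP2 carries R879A mutation and is captured from E. coli lysate; bead-bound FITC arrestin peptide fluorescence measuring arrestin peptide binding to AP2; 0% = DMSO wells and 100% = excess unlabeled arrestin peptide control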). As to conditions: FITC arrestin peptide, at 10 µM, stronger effect = higher value, AP2 beta2 appendage fragment, R879A mutant.
Chain of AP-2 complex subunit beta (Homo sapiens) (P63010 whole entry, looked up, the tested form may be a part, one chain of several): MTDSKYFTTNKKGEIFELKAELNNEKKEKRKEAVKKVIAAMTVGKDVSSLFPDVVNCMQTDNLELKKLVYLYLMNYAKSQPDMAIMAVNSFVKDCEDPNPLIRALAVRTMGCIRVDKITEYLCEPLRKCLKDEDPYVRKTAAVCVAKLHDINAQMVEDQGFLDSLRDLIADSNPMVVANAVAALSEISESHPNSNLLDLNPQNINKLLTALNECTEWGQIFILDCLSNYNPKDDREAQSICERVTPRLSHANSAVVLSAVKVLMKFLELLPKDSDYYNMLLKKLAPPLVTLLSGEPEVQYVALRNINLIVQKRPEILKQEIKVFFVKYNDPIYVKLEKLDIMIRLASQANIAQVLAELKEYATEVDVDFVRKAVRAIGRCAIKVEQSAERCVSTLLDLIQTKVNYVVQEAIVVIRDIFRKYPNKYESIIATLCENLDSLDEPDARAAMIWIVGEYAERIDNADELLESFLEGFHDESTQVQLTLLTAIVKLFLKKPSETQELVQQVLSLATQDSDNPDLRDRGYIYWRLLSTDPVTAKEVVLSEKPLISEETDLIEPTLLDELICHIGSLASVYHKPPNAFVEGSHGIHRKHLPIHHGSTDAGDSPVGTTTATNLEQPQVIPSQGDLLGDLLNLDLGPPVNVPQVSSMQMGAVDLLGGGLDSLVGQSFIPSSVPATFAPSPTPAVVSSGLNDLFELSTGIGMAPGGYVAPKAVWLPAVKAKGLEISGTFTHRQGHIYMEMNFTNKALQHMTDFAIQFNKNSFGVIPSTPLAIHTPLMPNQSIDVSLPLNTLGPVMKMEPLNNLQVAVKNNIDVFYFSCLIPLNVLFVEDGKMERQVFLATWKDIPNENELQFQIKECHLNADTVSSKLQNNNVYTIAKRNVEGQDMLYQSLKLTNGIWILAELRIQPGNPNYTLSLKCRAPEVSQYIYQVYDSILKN
Assay [12] is described as follows: yeast V-ATPase proton transport modulators, S. cerevisiae, pHLuorin, HTS validation (AID 504600; in the data active = response above about 15%;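 note: plate controls were DMSO for no effect and reference compound for full effect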). To be noted: S. cerevisiae pHLuorin cytosolic pH, at 10 µM, stronger effect = higher value.
Assay [13] concerns anti-desmoglein-3 scFv antibody binding to human DSG3. In words: inhibitors of anti-DSG3 scFv binding to DSG3, pilot screen, biochemical, validation compound set, bead-based, flow cytometry (AID 588368;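 active = binding below the plate cutoff, the plate median minus 3 SD, with a reading above zero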;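 note: signal is the median channel fluorescence of bead-bound GFP antibody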). To be noted: Protein G beads, DSG3-Fc, scFv-GFP binding, at 10 µM, stronger effect = lower value.
Assay [14] is described as follows: inhibitors of fungal efflux pumps CDR1, CDR2, MDR1, pilot screen, validation compound set, multiplex, phenotypic (AID 588506).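 Note: Nile Red retained in cells so higher fluorescence means more efflux inhibition; 0 = negative control wells and 1 = enniatin B 25 µM full block.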 As to conditions: S. cerevisiae pump-expressing triplex, Nile Red efflux flow cytometry; at 10 µM; stronger effect = higher value; the pumps come from Candida albicans.
For assay [15], the target named is ATP-binding cassette sub-family B member 6 (Homo sapiens) (UniProt Q9NP58). The assay can be described thus: ABCB6 transporter inhibitors, pilot screen, K562-ABCB6 cells, flow cytometry, validation set (AID 588550;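 active = inhibition above the screen-wide mean plus 3 SD, about 51%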;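 note: 0% = DMSO wells and 100% = benzethonium chloride 70 µM positive control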). As to conditions: K562-ABCB6 porphyrin accumulation, 1 h, at 10 µM, stronger effect = higher value.
Chain of ATP-binding cassette sub-family B member 6 (Homo sapiens) (Q9NP58 whole entry, looked up): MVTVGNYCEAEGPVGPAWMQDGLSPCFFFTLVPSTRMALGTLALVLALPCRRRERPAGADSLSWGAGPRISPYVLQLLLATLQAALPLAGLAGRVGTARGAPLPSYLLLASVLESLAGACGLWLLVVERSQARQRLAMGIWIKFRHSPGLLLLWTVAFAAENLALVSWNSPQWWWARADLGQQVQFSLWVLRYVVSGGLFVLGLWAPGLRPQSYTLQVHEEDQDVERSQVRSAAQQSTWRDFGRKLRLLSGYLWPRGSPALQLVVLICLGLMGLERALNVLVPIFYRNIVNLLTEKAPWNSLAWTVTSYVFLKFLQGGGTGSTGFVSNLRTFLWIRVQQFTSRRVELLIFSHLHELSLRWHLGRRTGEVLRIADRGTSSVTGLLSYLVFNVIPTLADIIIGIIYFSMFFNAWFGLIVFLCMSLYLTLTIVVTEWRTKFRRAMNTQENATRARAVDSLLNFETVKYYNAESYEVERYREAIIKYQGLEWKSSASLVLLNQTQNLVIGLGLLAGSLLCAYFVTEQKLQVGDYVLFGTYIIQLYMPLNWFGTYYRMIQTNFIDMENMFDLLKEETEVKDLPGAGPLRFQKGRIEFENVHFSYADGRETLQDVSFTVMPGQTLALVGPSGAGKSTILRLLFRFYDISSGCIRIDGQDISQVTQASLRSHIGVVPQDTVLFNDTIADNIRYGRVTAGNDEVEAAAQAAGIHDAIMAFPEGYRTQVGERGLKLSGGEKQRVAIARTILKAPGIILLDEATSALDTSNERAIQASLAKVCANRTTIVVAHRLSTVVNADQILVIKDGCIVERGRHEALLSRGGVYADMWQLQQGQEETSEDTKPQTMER
Assay [16] in a line: promoters of myeloid differentiation in arrested cells, primary screen, cell-based, GFP/MAC1 double positive, flow cytometry, validation set (AID 588685;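 active = differentiation response of at least 50%, scaled between solvent and reference control, from cells with both markers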;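 note: compound exposure lasts four days before antibody staining and flow analysis; 0% = DMSO wells and 100% = 5 µM fulvestrant positive control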). To be noted: ER-HoxA9 marrow cells, stronger effect = higher value, normalized: vehicle 0, fulvestrant 100.

Records with an inconclusive call do not appear. Activity calls are given as the source filed them.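 Rule for the calls, unless noted: active = efflux inhibition above 0.42, the validation set average plus 4 SD; inconclusive = no clear call, values can overlap the other calls; inactive = the rest.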

Chain of Beta-2 adrenergic receptor (Homo sapiens) (P07550 whole entry, looked up): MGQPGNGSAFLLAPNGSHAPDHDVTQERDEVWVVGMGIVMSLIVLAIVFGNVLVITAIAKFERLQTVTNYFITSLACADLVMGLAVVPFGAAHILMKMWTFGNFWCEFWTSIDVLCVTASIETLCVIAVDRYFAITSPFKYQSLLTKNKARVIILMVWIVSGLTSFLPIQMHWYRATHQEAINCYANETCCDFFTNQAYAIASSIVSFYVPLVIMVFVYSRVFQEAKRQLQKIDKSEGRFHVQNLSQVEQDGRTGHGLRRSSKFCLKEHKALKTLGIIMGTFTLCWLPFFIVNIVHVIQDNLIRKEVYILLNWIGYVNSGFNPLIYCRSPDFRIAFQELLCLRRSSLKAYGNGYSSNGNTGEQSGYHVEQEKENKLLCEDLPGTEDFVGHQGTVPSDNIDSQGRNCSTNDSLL

With `CCc1cc2c(C)cc(=O)oc2cc1OC(=O)C1CCCN1C(=O)OC(C)(C)C` (stereo not drawn), the percent of DMSO control GFP in assay [1] is 103% (inactive). The GFP response vs DMSO in [2] is 95.2% (inactive); in assay [4], 82% (inactive). Moreover, the percent response of DMSO control in assay [3] was 110% (inactive). For the same compound, the GFP response, % of DMSO in assay [5] was 96.3% (inactive). The double positive events in [6] was 57.4%. Moreover, in [6], the vesicle binding response was 247% (inactive). The inhibition (commonly the relative decrease from the control value, in per cent) in assay [7] was 0.94% (inactive); in assay [11], -11.6% (inactive); in [15], 6% (inactive). Moreover, the superoxide response (% of plate) in [8] is 92.9% (inactive). For the same compound, the aptamer binding inhibition in assay [9] is 2% (inactive). Besides, the response in assay [10] is 19.6% (inactive); in [12], 1.36% (inactive). Besides, in assay [13], the binding (% of control) was 103% (inactive). Moreover, the efflux inhibition (fraction of control) in assay [14] is -0.03 (inactive). Further, the differentiation response in [16] is -20% (inactive).
With `CCOC(=O)c1ccc(NC(=S)NCCc2ccccc2F)cc1`, in assay [1], the percent of DMSO control GFP is 100% (inactive). Further, the GFP response vs DMSO in [2] is 107% (inactive); in assay [4], 111% (inactive). The percent response of DMSO control in assay [3] was 101% (inactive). For the same compound, in assay [5], the GFP response, % of DMSO is 93.7% (inactive). For the same compound, the double positive events in [6] amounted to 68.7%. Moreover, the vesicle binding response in assay [6] was 1410% (inactive). The inhibition is -21.2% (inactive) in assay [7], 18.6% (inactive) in [11] and -3% (inactive) in assay [15]. In addition, the superoxide response (% of plate) in assay [8] is 98.7% (inactive). Also, in [9], the aptamer binding inhibition was 3% (inactive). The response was 2.84% (inactive) in [10] and 1.24% (inactive) in [12]. In addition, the binding (% of control) in assay [13] was 104% (inactive). In assay [14], the efflux inhibition (fraction of control) was 0.58 (active). For the same compound, in assay [16], the differentiation response is 9.04% (inactive).
As to `COC1CCN(Cc2cn(Cc3ccccc3)nc2-c2cc3ccccc3o2)CC1`, the percent of DMSO control GFP in [1] was 105% (inactive). Moreover, the GFP response vs DMSO in assay [2] was 93% (inactive); in assay [4] it was 89.4% (inactive). In addition, the percent response of DMSO control in [3] was 102% (inactive). Further, in [5], the GFP response, % of DMSO is 98.9% (inactive). The compound further came in with a double positive events in assay [6] of 61.8%. Also, in [6], the vesicle binding response is 243% (inactive). In addition, the inhibition was 22.4% (inactive) in assay [7], 9.94% (inactive) in assay [11] and 12% (inactive) in assay [15]. In addition, the superoxide response (% of plate) in assay [8] was 104% (inactive). In addition, the aptamer binding inhibition in assay [9] is 0% (inactive). The values for the response in assay [10] and in assay [12] were 8.96% (inactive) and -0.82% (inactive), respectively. In addition, in [13], the binding (% of control) is 105% (inactive). The efflux inhibition (fraction of control) in assay [14] was -0.14 (inactive). Besides, in assay [16], the differentiation response is -9.53% (inactive).
On to `COC(=O)c1ccc2c(c1)C(=O)/C(=C/c1ccc(O)cc1)O2`, for which, in [1], the percent of DMSO control GFP is 95.4% (inactive). In addition, the GFP response vs DMSO in assay [2] was 109% (inactive); in assay [4] it was 111% (inactive). Moreover, the percent response of DMSO control in assay [3] was 92% (inactive). For the same compound, the GFP response, % of DMSO in assay [5] was 95.5% (inactive). The same compound had a double positive events in assay [6] of 59%. In addition, the vesicle binding response in [6] was 90.4% (inactive). For the same compound, the inhibition was -8.62% (inactive) in [7], 6.94% (inactive) in [11] and 2% (inactive) in [15]. Besides, the superoxide response (% of plate) in [8] was 102% (inactive). In [9], the aptamer binding inhibition is 2% (inactive). For the same compound, the response was -5.34% (inactive) in assay [10] and -1.86% (inactive) in assay [12]. In addition, the binding (% of control) in assay [13] is 100% (inactive). The efflux inhibition (fraction of control) in assay [14] is 0.19 (inactive). Further, in [16], the differentiation response was -26.4% (inactive).

(Values after PubChem BioAssay.)
